PubChem BioAssay (NCI)
About 83,000 compounds went through this panel and 20% of them were active in at least one assay; those are over-represented in the sample as a whole.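 Treatment: one concentration, 48 hours, 96-well format. Scoring: percent growth, with anything below 10 considered active.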 A number with no mark means an inactive call. The source made the active and inactive calls.

Legend:
Assay in all cases: NCI-60 one-dose screen, 48 h (100 = growth as untreated, 0 = no growth, -100 = all killed)
Conditions in all cases: 10 µM unless noted
[1] = tested on: HCT-15 colon
[2] = tested on: HT29 colon
[3] = tested on: SNB-75 CNS
[4] = tested on: SNB-19 CNS
[5] = tested on: U251 CNS
[6] = tested on: PC-3 prostate
[7] = tested on: UACC-62 melanoma
[8] = tested on: LOX IMVI melanoma
[9] = tested on: SK-MEL-28 melanoma
[10] = tested on: SK-MEL-2 melanoma
[11] = tested on: EKVX NSCLC
[12] = tested on: SN12C renal
[13] = tested on: UO-31 renal
[14] = tested on: TK-10 renal
[15] = tested on: ACHN renal
[16] = tested on: CAKI-1 renal
[17] = tested on: CCRF-CEM leukemia
[18] = tested on: MOLT-4 leukemia
[19] = tested on: A498 renal
[20] = tested on: SK-MEL-5 melanoma

Compound | growth [1] | growth [2] | growth [3] | growth [4] | growth [5] | growth [6] | growth [7] | growth [8] | growth [9] | growth [10] | growth [11] | growth [12] | growth [13] | growth [14] | growth [15] | growth [16] | growth [17] | growth [18] | growth [19] | growth [20]
COc1cccc(-c2cc(C(=O)Nc3ccc(/C=C/c4ccc(OC5CCN(C)CC5)cc4)cc3)ccc2OC)c1 | -61.8% (active) | -60.1% (active) | -50.3% (active) | -11.1% (active) | -92.6% (active) | 8.53% (active) | 69.6% | -86.9% (active) | 41.7% | 98.5% | 27.2% | -78.3% (active) | 37.7% | 1.81% (active) | 60.1% | 109% | -10.8% (active) | -36.4% (active) | – | –
O=C(Cn1c[n+](CC(=O)c2ccc([N+](=O)[O-])cc2)c2ccccc21)Nc1cccc2cccnc12 | 101% | 40.4% | 29.8% | 37.5% | 63.7% | 38.9% | 69.1% | 86.3% | 78.7% | 41.4% | 73.6% | 30% | 66% | 114% | 93.8% | 84.1% | 89.4% | 92.8% | 94.7% | –
COc1ccc(-c2[nH][nH]c(=O)c2-c2nc3ccccc3s2)cc1 | 95.4% | 106% | 88.9% | 102% | 101% | – | 98% | 99.9% | 112% | 104% | 99.9% | 98.4% | 86.6% | 108% | 106% | 88% | 99.1% | 102% | – | 102%
CCN(CC)CCCC(C)Nc1cc(O)cc2cccnc12 (stereo not drawn) | 102% | 44.4% | 74.9% | 93.8% | 88.2% | 86.8% | 94.4% | 88.7% | 122% | 135% | 106% | 85.7% | 83.4% | 122% | 102% | 109% | 108% | 112% | – | –
CCCCCCNC(=O)Nc1ccc2cc3ccc(NC(=O)NCCCCCC)cc3nc2c1 | 88.7% | 20.2% | -16.3% (active) | -47.9% (active) | -89.1% (active) | – | -79% (active) | -79.7% (active) | -65.4% (active) | 11.3% | 48.7% | -72.7% (active) | 94.2% | 97.8% | 96.7% | 71.4% | 0.631% (active) | -45% (active) | – | 3.38% (active)
COc1ccc(OC)c(-c2cc(-c3ccc(Cl)cc3)c3c(N)c(C(=O)c4ccc(Cl)cc4)sc3n2)c1 | 106% | 91.1% | 73.6% | 103% | 101% | 81.4% | 92.2% | 98.3% | 105% | 94.2% | – | 101% | 75.4% | 102% | 97.4% | 88.5% | 88.7% | 103% | – | –
CC(=O)c1ccc(NS(=O)(=O)c2cccc(C(=O)Nc3ccc(Br)cc3)c2)cc1 | 68.2% [25 µM] | 87.4% [25 µM] | 78.3% [25 µM] | 60.4% [25 µM] | 70.8% [25 µM] | – | 26.5% [25 µM] | 62.7% [25 µM] | 77.9% [25 µM] | 41% [25 µM] | 34.2% [25 µM] | 64.7% [25 µM] | 53.8% [25 µM] | 91.3% [25 µM] | 73.3% [25 µM] | 52.8% [25 µM] | 61.6% [25 µM] | 53.7% [25 µM] | – | -19.8% [25 µM] (active)
CNC(=O)c1cccc(Cn2nc(C)c(NC(=O)c3ccc(COc4ccc(C(F)(F)F)cc4C)cc3)c2C)n1 | 49.4% | 42% | 80.9% | 47.8% | 44.7% | – | 63% | 55.2% | 70.5% | 50.5% | 37.5% | 59.8% | 50.8% | 56.2% | 54.9% | 46.4% | 60.2% | 29.6% | – | -6.19% (active)
Cc1nn(-c2ccccc2)c(Oc2c(Cl)cccc2Cl)c1/C=N/N=c1\sc2ccccc2n1C | 25.3% | 33.7% | 86.4% | 49.7% | 28.5% | – | 36.2% | 26% | 64.1% | 80% | 77.9% | 59.1% | 57.5% | 85.7% | 43.7% | 36.4% | 40.7% | 18.6% | – | 20.2%
Cc1nc(N)nc(N[C@@H](C)c2nc3cccc(NCc4ccc(C(=O)NO)cc4)c3c(=O)n2-c2ccccc2)n1 | 110% | 77.3% | 69.6% | 71.3% | 52.7% | – | 59.1% | 72.8% | 70% | 74.7% | – | – | 68.4% | 80.3% | 101% | 77.5% | 23.2% | 32.9% | – | 77.3%
CC(=O)Oc1ccc(/C=N/NC(N)=S)nc1 | 92% | 94.6% | 8.77% (active) | 102% | 51.7% | – | 59.3% | 47.7% | 65.7% | 79.2% | 105% | 73.6% | 52.7% | 108% | 13.2% | 49.8% | 39.3% | 56% | 88.6% | 14.6%
O=C1c2ccc3c4c(ccc(c24)C(=O)N1CCCNCc1ccccc1)C(=O)N(CCCNCc1ccccc1)C3=O | -57.7% (active) | -63.5% (active) | -97.2% (active) | -75.5% (active) | -87.7% (active) | – | -71.1% (active) | -75.6% (active) | -95.9% (active) | -82.9% (active) | -39.2% (active) | -88% (active) | -48.6% (active) | -84.2% (active) | -53.5% (active) | -19.6% (active) | -30.5% (active) | -32.3% (active) | – | -99.2% (active)
O=C1Nc2ccc(F)cc2/C1=C\c1c(-c2ccccc2)nc2ccccn12 | 51.9% | 52.1% | 61.6% | 75.4% | 82.7% | – | 60.7% | 64.1% | 85.1% | 63.7% | 61.8% | 80.4% | 46.6% | 81% | 53.4% | 34.3% | 57.7% | 51% | 43.1% | 61.5%
CC1(C)CC[C@]2(C(=O)O)CC[C@]3(C)C(=CC[C@@H]4[C@@]5(C)Cc6c([nH]c7ccccc67)C(C)(C)[C@@H]5CC[C@]43C)[C@@H]2C1 | 21.3% | 27.2% | 49.4% | 60% | 25.7% | – | 63.7% | 40.3% | 83.2% | 72.6% | 34.3% | 42.8% | 32.7% | 31.3% | 18.2% | 17.5% | 30.6% | 32.3% | – | 73.7%
COc1ccc2[nH]c(O)c(/C=c3/cc4c(c(-c5ccc(F)cc5)n3)=Nc3ccccc3-4)c2c1 | 26.7% | -29.8% (active) | 82.6% | 78% | 66.3% | – | 90.2% | 68.9% | 93.9% | 103% | 74.1% | 88.6% | 72.5% | 107% | 92.2% | 87% | – | – | 70.2% | 72.1%
CCN(c1ccccc1)S(=O)(=O)c1cc([N+](=O)[O-])ccc1Cl | 75.7% | 63% | 66.2% | 85% | 59.2% | – | 57.5% | 52.4% | 88.8% | 46.2% | 88.3% | – | 53.9% | 107% | 79.9% | 48.1% | 52% | – | 71.9% | 45.3%
C/C(=N\NC(=O)CSc1nc2ccccc2c(=O)n1Cc1ccc(S(N)(=O)=O)cc1)c1ccc(F)cc1 | 96.9% | 94.7% | 98.5% | 102% | 103% | – | 102% | 97.6% | 117% | 111% | 90.9% | 101% | 84.5% | 102% | 105% | 95% | 106% | 107% | – | –
